Inconclusive results are not listed. A number with no mark means an inactive call. Activity calls are given as the source filed them. The call rests on the fitted dose curve; in most records, active means well fitted inhibition curve with a large enough effect; inconclusive means small, poorly fitted or top-dose-only effect; inactive means flat fitted curve, though single readings scatter.
The molecules below were run on CP256 (assay: qHTS profiling for inhibitors of Plasmodium falciparum proliferation (AID 504749; further: nearly all actives have a fitted effect of over 60% in size;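 on activity, negative = inhibition: 0% = DMSO vehicle and full inhibition = artemisinin control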)). Conditions: P. falciparum in erythrocytes, SYBR Green DNA, 72 h; series mostly up to 28.7 µM; activity, negative = inhibition: at the top concentration.
Outline: (§1)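 Quantitative HTS: compounds pinned into medium, infected erythrocytes added (0.3% parasitemia, 2.5% hematocrit), 72 h culture at 37 C under 5% CO2. Saponin/Triton lysis with SYBR Green I, overnight RT, then fluorescence read.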
Potency means the concentration at half of the fitted maximal effect.

Compound | activity, negative = inhibition | Potency
CN1CCN(C2=Nc3ccccc3Sc3ccc(Cl)cc32)CC1 | -21.9% | 
CN1CCN(c2cc3c(cc2F)c(=O)c(C(=O)O)cn3-c2ccc(F)cc2)CC1 | -25.2% | 
O=C(c1ccc(F)cc1)C1CCN(CCn2c(=S)[nH]c3ccccc3c2=O)CC1 |  | 8.91 µM (active)
COc1ccc(C(=O)c2ccccc2O)c(O)c1 | -28.1% [at 12.8 µM] | 
CCc1ccc(C(=O)C(C)CN2CCCCC2)cc1 (stereo not drawn) | -0.561% | 
Oc1c(Cl)cc(Cl)c(Cl)c1Cc1c(O)c(Cl)cc(Cl)c1Cl | -27.5% | 
C#C[C@]1(O)CC[C@H]2[C@@H]3CCC4=CC(=O)CC[C@@H]4[C@H]3CC[C@@]21CC | -8.03% | 
FC1(F)C(F)(F)C(F)(F)C2(F)C(F)(F)C(F)(F)C(F)(F)C(F)(F)C2(F)C1(F)F (stereo not drawn) | 6.34% | 
CCCc1ncc(C[n+]2ccccc2C)c(N)n1 | 0.34% [at 12.8 µM] | 
O=C(O)C1(C(=O)O)CCC1.[NH2-].[NH2-].[Pt+2] | 2.07% | 
Cc1cc(CC(=O)O)c(C)n1-c1ccc(Cl)cc1 | -26.6% | 
O=C(Oc1cccc2cccnc12)c1ccccc1 | -6.33% | 
O=C(O)CCc1nc2ccccc2[nH]1 | -107% | 
Cc1ccc(O)c([C@H](CCN(C(C)C)C(C)C)c2ccccc2)c1 |  | 7.94 µM (active)
O=C(O)c1ccc(S(=O)(=O)N(Cl)Cl)cc1 | 1.61% | 
N=C(N)N1CCc2ccccc2C1 | 3.85% | 
O=[N+]([O-])c1cccc(S(=O)(=O)NCCNS(=O)(=O)c2cccc([N+](=O)[O-])c2)c1 | -10.1% | 
COc1ccc(C(=O)c2ccccc2)c(O)c1 | -21.1% | 
COc1cc(C(=O)N2CCCCCCC2)cc(OC)c1OC | 9.39% | 
CC(=O)NCCCCCC(=O)O | 8.84% | 
Cc1ncc(CO)c(C=O)c1O | 2.24% | 
O=C1C(=O)c2ccccc2C(O)=C1C1CCC(c2ccc(Cl)cc2)CC1 (stereo not drawn) |  | 0.0016 µM (active)
Cc1cccc(C)c1NC(=O)CN1CCCC1 | 0.702% | 
CCOC(=O)c1c(N)sc2c1CCN(Cc1ccccc1)C2 |  | 5.01 µM (active)
NC(N)=NCc1cccc(I)c1 | -19.6% | 

The molecules below were run on CP260 in the same assay as above. Conditions: P. falciparum in erythrocytes, SYBR Green DNA, 72 h; series mostly up to 28.7 µM; activity, negative = inhibition: at the top concentration.
Outline: as §1

Compound | activity, negative = inhibition | Potency
NCc1ccccc1Sc1ccccc1CO | -29.5% | 
O=C(c1ccc(F)cc1)C1CCN(CCn2c(=S)[nH]c3ccccc3c2=O)CC1 |  | 3.16 µM (active)
COc1ccc(C(=O)c2ccccc2O)c(O)c1 | -26.7% [at 12.8 µM] | 
CCCN(CCc1cccs1)[C@H]1CCc2c(O)cccc2C1 |  | 12.6 µM (active)
NC(N)=NN=C(/C=C/c1ccc([N+](=O)[O-])o1)/C=C/c1ccc([N+](=O)[O-])o1 |  | 3.55 µM (active)
CCCc1ncc(C[n+]2ccccc2C)c(N)n1 | 0.695% [at 12.8 µM] | 
Cc1cc(CC(=O)O)c(C)n1-c1ccc(Cl)cc1 | -24.6% | 
Cc1ccc(O)c([C@H](CCN(C(C)C)C(C)C)c2ccccc2)c1 |  | 5.01 µM (active)
O=C(O)c1ccc(S(=O)(=O)N(Cl)Cl)cc1 | 4.83% | 
CN(C)CCC[C@@]1(c2ccc(F)cc2)OCc2cc(C#N)ccc21 | -18.6% | 
COc1cc(C(=O)N2CCCCCCC2)cc(OC)c1OC | 4.53% | 
Cc1cccc(C)c1NC(=O)c1ccccc1C(=O)O | 0.0538% | 
CC(=O)NCCCCCC(=O)O | 6.97% | 
Cc1ncc(CO)c(C=O)c1O | 4.11% | 
O=C1C(=O)c2ccccc2C(O)=C1C1CCC(c2ccc(Cl)cc2)CC1 (stereo not drawn) |  | 0.0008 µM (active)
Cc1cccc(C)c1NC(=O)CN1CCCC1 | -20.3% | 
CCOC(=O)c1c(N)sc2c1CCN(Cc1ccccc1)C2 |  | 6.31 µM (active)
CC(C)NCC(O)c1ccc2ccccc2c1 (stereo not drawn) |  | 6.31 µM (active)
